# Data as given in PubChem BioAssay AID1376 (SRMLSC, 2008).
# “And” between values parts separate entries of the source, which are not always exact repeats. Equal entries are not always repeated. About 530 (0.24%) of roughly 220,000 compounds were called active. Cut-off read from the data, not from the text of the source: active = inhibition above about 13%; inconclusive = no clear call, values can overlap the other calls; inactive = below that. The full list was thinned out, with actives kept by preference. Entries with a potency or affinity are not part of this list. Some structures have more than one record in an assay (separate samples or runs), and their calls can disagree.
# Biological target: Bifunctional protein GlmU (Mycobacterium tuberculosis (strain ATCC 25618 / H37Rv)) (UniProt P9WMN3)
# Test: inhibition of mycobacterial GlmU enzyme – biochemical, glucosamine-1-phosphate acetyltransferase (AID 1376);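 note: 0% = complete reaction with vehicle and 100% = reaction without substrate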
# Settings: M. tuberculosis GlmU acetyltransferase enzyme assay; stronger effect = higher value;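 tested at 30 µM in the primary screen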
# Bifunctional protein GlmU (Mycobacterium tuberculosis (strain ATCC 25618 / H37Rv)), sequence (P9WMN3 whole entry, looked up): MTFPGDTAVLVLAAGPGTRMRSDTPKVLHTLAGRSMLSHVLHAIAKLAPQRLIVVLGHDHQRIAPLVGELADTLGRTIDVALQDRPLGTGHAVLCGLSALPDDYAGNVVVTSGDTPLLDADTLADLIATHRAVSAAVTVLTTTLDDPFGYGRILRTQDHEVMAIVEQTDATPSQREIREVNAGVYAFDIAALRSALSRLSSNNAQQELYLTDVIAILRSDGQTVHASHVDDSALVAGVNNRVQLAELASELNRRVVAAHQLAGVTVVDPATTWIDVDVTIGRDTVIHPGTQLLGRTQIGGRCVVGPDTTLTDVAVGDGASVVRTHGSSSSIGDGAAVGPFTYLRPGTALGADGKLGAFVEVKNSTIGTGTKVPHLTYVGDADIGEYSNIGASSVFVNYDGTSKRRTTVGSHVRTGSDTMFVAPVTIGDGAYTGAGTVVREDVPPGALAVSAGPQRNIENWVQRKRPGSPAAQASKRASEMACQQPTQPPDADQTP
row,Compound,inhibition
1,O=C(c1ccccc1)N1CCN(c2ccc([N+](=O)[O-])c(NCc3cccnc3)c2)CC1,-14.7% (inactive)
2,Cc1occc1C(=O)N/N=C/c1cnn(C)c1C,0.23% (inactive)
3,CS(=O)(=O)C1=NSC2=NC(=O)/C(=C\c3ccc(-c4ccccc4)o3)C(=N)N21,-0.37% (inactive)
4,Cc1ccc(/C=C2\SC(=S)N(CC3CCCO3)C2=O)o1 (stereo not given),9.7% (inactive)
5,Cn1c(=O)c2c(nc(SCC(=O)c3ccccc3F)n2C)n(C)c1=O,2.09% (inactive)
6,O=C(c1ccc(O)cc1)c1ccc(C(=O)c2ccc(O)cc2)cc1,-1.69% (inactive)
7,CCCCOc1ccc(C(=O)N2CCC(C)CC2)cc1,-0.91% (inactive)
8,O=C1CN=C(c2ccc(F)cc2)c2oc3ccccc3c2N1,0.53% (inactive)
9,CC1CC(=S)Nc2ccccc2N1C(=O)Nc1ccccc1 (stereo not given),1.98% (inactive)
10,COc1cc(/C=N/NC(=O)c2ccc(F)cc2)ccc1OC(=O)c1ccco1,1.03% (inactive)
11,COc1nccnc1NS(=O)(=O)c1ccc(NC(=S)NC(=O)/C=C/c2ccc(F)cc2)cc1,10.5% (inactive)
12,Nc1n[nH]c(C2CCCCC2)n1,-2.96% (inactive)
13,COc1ccc(-c2ccc(OC)cc2C(=O)O)cc1,14.9% (active)
14,O=C(O)C[C@@H]1C(=O)O[C@@H]2C(COC(=O)c3cc(O)c(O)c(O)c3)O[C@@H](OC(=O)c3cc(O)c(O)c(O)c3)[C@@H](OC(=O)c3cc(O)c(O)c4c3[C@H]1[C@H](O)C(=O)O4)[C@H]2OC(=O)c1cc(O)c(O)c(O)c1 (stereo not given in full),67.3% (active)
15,NC(=O)c1c(NC(NC(=O)c2ccco2)C(=O)c2ccc(Cl)cc2)sc2c1CCCC2 (stereo not given),2% (inactive)
16,COc1cc(/C=N/NC(=O)CCn2c3ccccc3c3ccccc32)cc(OC)c1OC,1.58% (inactive)
17,CC(=O)Nc1ccc(NC(=O)C(Cc2ccccc2)NC(=O)C2CCCCC2)cc1 (stereo not given),1.61% (inactive)
18,CCCn1c(SCC(=O)Nc2ccc(OCC)cc2)nnc1C(C)C,2.8% (inactive)
19,Cc1cccc(NC(=O)CCc2ccc(S(=O)(=O)NC3CCCCC3)cc2)c1,4.56% (inactive)
20,COc1cc2c(cc1OC)C(c1ccccc1O)N(C1CC(=O)N(c3ccccc3)C1=O)CC2 (stereo not given),2.68% (inactive)
21,Cc1c(Cl)cccc1-n1c(SCC(=O)N2CCC(C(=O)O)CC2)nnc1-c1ccncc1,-2.06% (inactive)
22,Cc1ccc(-n2nc3c(c2NC(=O)c2cccs2)CSC3)cc1,19.6% (active)
23,O=C(Nc1ccc(N2CCN(C(=O)c3cccs3)CC2)cc1)c1cccnc1,-0.33% (inactive)
24,COC(=O)c1ccc2c(=O)sc(N3CCC(C(N)=O)CC3)nc2c1,-0.93% (inactive)

row,Compound,inhibition
1,CC1=NN(c2ccccc2)C(=O)/C1=C/c1c(O)n(-c2ccc(F)c(Cl)c2)[nH]c1=O,13.6% (active)
2,O=C(N/N=C1/CCS(=O)(=O)c2ccc(F)cc21)c1ccccn1,-0.55% (inactive)
3,COC(=O)C1NN=C(C(=O)c2ccccc2)C1c1ccccc1 (stereo not given),-3.17% (inactive)
4,CCOc1ccc(Br)cc1S(=O)(=O)N1CCCC1,-3.03% (inactive)
5,N#C/C(=C\c1ccc([N+](=O)[O-])cc1)c1ccccn1,3.91% (inactive)
6,COC(=O)C1C(=O)c2c(C)noc2CC1(C)C (stereo not given),7.63% (inactive)
7,O=C1CN=C(c2ccc(Cl)cc2)c2oc3ccccc3c2N1,2.87% (inactive)
8,Cc1cccc(N=C2NC(=O)/C(=C/C=C/c3ccco3)S2)c1C,-4.23% (inactive)
9,Nc1cc2nc3ccccc3nc2cc1N,1.38% (inactive)
10,Cc1cccc(CSc2nc3c(cc2C#N)CN(C)CC3)c1,-4.03% (inactive)
11,CCOC(=O)CC(=O)CSc1nc(-c2cccnc2)ccc1C#N,2.76% (inactive)
12,COc1ccc(-c2nnc(SCC(=O)NCc3ccco3)n2C)cc1,3.67% (inactive)
13,O=C(NCc1ccncc1)C(=O)C1C(=O)Nc2ccccc21 (stereo not given),-1.35% (inactive)
14,O=c1/c(=C\c2cc([N+](=O)[O-])cc([N+](=O)[O-])c2O)sc2nc3ccccc3n12,33.8% (active)
15,Cc1c(Cl)c([N+](=O)[O-])nn1CCCC(=O)Nc1c(Cl)cccc1Cl,13.8% (active)
16,CC1CCN(C(=O)CCCOc2ccc(Cl)cc2)CC1,-3.73% (inactive)
17,CCOc1cc(C2C(C(=O)OC)=C(C)N=C3SC(C)C(=O)N32)ccc1OC(C)=O (stereo not given),-1.96% (inactive)
18,COc1ccc(C(=O)N/C(=C\c2cccc3ccccc23)C(=O)N2CCN(C)CC2)cc1OC,0.44% (inactive)
19,Cn1nc(C(F)(F)F)c2cc(C(=O)O)sc21,0.57% (inactive)
20,CN1CCN(CCOc2ccc(Cl)c(Cl)c2)CC1,-3.6% (inactive)
21,O=C(CN1N=C(c2ccccc2)CCC1=O)NCCN1CCc2ccccc2C1,-1.06% (inactive)
22,CC(C)c1nnc(NC(=O)CCC(=O)N2CCN(Cc3ccccc3)CC2)s1,3.04% (inactive)
23,CCCCNC(=O)Oc1c(Br)cc2sc(=O)oc2c1Br,13.8% (active)
24,CCCCOc1ccc(C2CCC(C(C)=O)C(C)C2)cc1 (stereo not given),13.4% (active)

row,Compound,inhibition
1,COc1ccc(CCn2c3c(c(=O)[nH]c2=O)C(NC(=O)c2cccs2)(C(F)(F)F)C(=O)N3)cc1OC (stereo not given),13.3% (active)
2,C#CC[N+](C)(C)CCCCCCCCCC,-5.84% (inactive)
3,COc1ccc(C2CC(=O)c3cc(OC)c(OC)cc32)cc1OC (stereo not given),-0.52% (inactive)
4,Cc1nnc(SCC(=O)Nc2cc(-c3cc(C)c(C)cc3C)nn2-c2ccccc2)s1,-5.02% (inactive)
5,COc1ccc(-c2ccc(-c3noc(-c4ccco4)n3)c(OC)n2)cc1,1.18% (inactive)
6,O=C(CSc1nnc(-c2ccccc2Cl)n1Cc1ccco1)Nc1ccc2c(c1)OCCO2,-6.82% (inactive)
7,CC1=C(C#N)C(=O)N(C2CCS(=O)(=O)C2)C(=O)/C1=C\c1ccc(C)o1 (stereo not given),5.88% (inactive)
8,COc1c(C)cc(S(=O)(=O)NC2CC(C)(C)NC(C)(C)C2)c(C)c1C,-0.79% (inactive)
9,CCc1nnc(NC(=O)CSc2nc3c(c(=O)n2C)SC(C)C3)s1 (stereo not given),3.46% (inactive)
10,Cc1cccc(N=Nc2cnc(N)s2)c1,4.97% (inactive)
11,O=C1c2cccc(Sc3ccccc3)c2C(=O)c2c(Sc3ccccc3)cccc21,14.2% (active)
12,O=C(O)c1ccc(C(=O)O)c(C(=O)c2ccccc2)c1,1.74% (inactive)
13,CCOC(=O)C1Nc2ccc(C)cc2C2C=CCC12 (stereo not given),-1.77% (inactive)
14,O=C(O)c1cccc2c1NC(C(=O)O)C1CC(Sc3ccccc3[N+](=O)[O-])C(Cl)C21 (stereo not given),30.8% (active)
15,CCC(=O)N(Cc1cc2cc(C)c(C)cc2[nH]c1=O)C1CCCCC1,-7.37% (inactive)
16,COc1cc([N+](=O)[O-])ccc1NC(=O)Cc1ccc(F)cc1,4.76% (inactive)
17,CC1=NN(C(=O)CSCc2ccccc2)C(O)(c2ccc(Cl)cc2)C1 (stereo not given),0.2% (inactive)
18,CCOC(=O)CSC1=C(C#N)C(c2ccccc2OCC)C(C(=O)OCC)C(=O)N1 (stereo not given),13.2% (active)
19,CCc1nc(SCC(=O)N2CC(=O)Nc3ccccc32)c2c(C)c(C)sc2n1,14.6% (active)
20,CCOC(=O)CSc1nnc(-c2ccc3ncccc3c2)n1C,0.08% (inactive)
21,CCC(C)(NC(=O)c1ccccn1)C(=O)NC1CCCC1 (stereo not given),-1.49% (inactive)
22,CCN(CC(=O)NCc1ccc(Cl)cc1)S(=O)(=O)c1ccc(NC(C)=O)cc1,-2.53% (inactive)
23,COC(=O)CN(c1nc(C)c(Cl)c(OC)n1)S(=O)(=O)c1ccc(C)cc1,25.4% (active)
24,CCOC(=O)C1(C)C=C(Nc2ccc(C)cc2)C(=O)N1c1ccc(C)cc1 (stereo not given),-2.18% (inactive)

row,Compound,inhibition
1,Cc1oc(C(C)(C)C)cc1C(=O)N1CCN(C(c2ccccc2)c2ccccc2)CC1,-0.86% (inactive)
2,CCn1c(SCC(=O)N/N=C/C=C/c2ccco2)nc2ccccc21,-1.16% (inactive)
3,O=C(CNC(=O)c1ccc2c(c1)OCCO2)N/N=C/c1ccco1,-1.55% (inactive)
4,COc1ccc(N2C(=O)CC(C3CCCO3)C2=O)cc1 (stereo not given),6.39% (inactive)
5,CC(C)C(OC(=O)c1ccco1)C(=O)NC1CCCCC1 (stereo not given),1.45% (inactive)
6,CN1CCN(C(=O)C2=C[C@@H](C3CCCCC3)C[C@@H](OCc3ccc(CO)cc3)O2)CC1,0.67% (inactive)
7,CC1Oc2cc3c(-c4c(O)cc(O)c5c(O)c6c(cc45)OC(C)C(C)C6=O)c(O)cc(O)c3c(O)c2C(=O)C1C (stereo not given),16.3% (active) and 8.27% (inactive)
8,O=C(O)Cn1nc(-c2ccccc2)oc1=O,12.9% (active)
9,O=[N+]([O-])c1cccc(CSc2cccc[n+]2[O-])c1,6.55% (inactive)
10,S=c1[nH]nc(-c2ccncc2)n1/N=C/C=C/c1ccco1,13.6% (active)
11,NCCN1CCN(CCN)CC1,-1.39% (inactive)
12,CC(/C=C1\SC(=S)N(C(C(=O)O)C(C)C)C1=O)=C\c1ccccc1 (stereo not given),3.64% (inactive)
13,COc1ccc(-n2cccc2/C=C2/NC(=O)N(c3cccc(Cl)c3)C2=O)cc1,1.07% (inactive)
14,Nc1cc(C(=O)O)c(N)c2c1C(=O)c1ccccc1C2=O,12.9% (active)
15,COc1nc(N(CC(N)=O)S(=O)(=O)c2ccccc2)nc(C)c1Cl,4.56% (inactive)
16,Cc1ccc(N2C(=O)NC(=O)/C(=C\c3ccc([N+](=O)[O-])o3)C2=O)cc1,12.4% (inactive)
17,CC(C)=CC(=O)NCc1c(Cl)cccc1-n1cccc1,23.8% (active)
18,CC(=O)Nc1ccc(S(=O)(=O)N(C)c2ccccc2)cc1,-1.32% (inactive)
19,CC1(C)OC(=O)C(=Cc2ccc(-c3ccc(Cl)c(C(=O)O)c3)o2)C(=O)O1,6.43% (inactive)
20,CC1(C)CC(=O)c2c(oc3cc(O)c(O)cc23)C1,-1.56% (inactive)
21,O=c1c2c([nH]c3ccccc13)CCCC2,1.46% (inactive)
22,CN(Cc1ccco1)C(=O)c1c[nH]c2ccc(S(=O)(=O)Nc3ccc4c(c3)OCCO4)cc2c1=O,3.32% (inactive)
23,Cc1ccc(C(=O)COC(=O)CNS(=O)(=O)c2ccccc2)cc1[N+](=O)[O-],-0.84% (inactive)
